697 NFkB inh – lowers PMA/ionomycin-induced NF-kB signal in 697 B cells. 697 B-cell NF-kB luciferase reporter, 16 h. inhibition, % at 4 µM. 330,000 tested, 0.33% active; in the data active means inhibition above about 35%
Beta apoptosis – blocks beta cell apoptosis | 300,000 tested, 0.8% active | protection from apoptosis, % (concentration not given with the values) | INS-1E cytokine-induced death, ATP luminescence, 48 h; percent of positive-control rescue, neutral wells zero;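 active means Every replicate reaches about 75%, or at least half do and their mean reaches it too, limit read from the data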;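 further: 0% = cytokine-treated negative control wells and 100% = positive control rescue; higher means more ATP so stronger rescue from cytokine killing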
Gli-Sufu antag – Gli-Sufu pathway antagonism; Sufu-KO-LIGHT fibroblasts, Gli luciferase reporter luminescence; inhibition, % at 5 µM; 340,000 tested, 0.74% active; AID 588413;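 active means inhibition above about 55%, limit read from the data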;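 further: 0% = DMSO-treated cells and 100% = wells with medium but no cells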
Jurkat NFkB inh – inhibitors of the PMA/ionomycin-induced NF-kB reporter in Jurkat cells | 330,000 tested, 0.53% active | PMA/ionomycin-induced NF-kB luciferase reporter, luminescence | AID 435003 | inhibition, % at 4 µM; in the data active means inhibition above about 50%
Jurkat NFkB conf – lowers PMA/ionomycin-induced NF-kB signal in Jurkat cells; AID 435020; inhibition, % at 4 µM; Jurkat NF-kB luciferase, 16 h; shares compounds with Jurkat NFkB inh; 2,700 tested, 27% active;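 active means inhibition reaching about 45% at 4 µM in either replicate, limit read from the data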;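 further: plate controls were PMA/ionomycin stimulated DMSO wells for no effect and unstimulated DMSO wells for full effect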
697 NFkB conf – inhibitors of the PMA/ionomycin-induced NF-kB reporter in 697 B cells, retest | shares compounds with 697 NFkB inh | 697 B-cell NF-kB luciferase, 16 h | inhibition, % at 4 µM | 2,000 tested, 35% active | AID 449746; in the data active means inhibition mostly above about 28%, no sharp cut-off; inactive means mostly below about 22%
Gli-Sufu confirm – confirmation of Gli-SUFU pathway antagonists; shares compounds with Gli-Sufu antag; Sufu-KO-LIGHT cells, Gli luciferase reporter, luminescence; inhibition, % at 5 µM; 2,500 tested, 40% active; AID 602428;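 active means mean inhibition at 5 µM reaching about 45%, limit read from the data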;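 further: plate controls were DMSO-treated cells for no effect and wells lacking cells for full effect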
Gli cytotox – cytotoxicity counter-screen for Gli-SUFU antagonists | shares compounds with Gli-Sufu antag | Sufu-KO-LIGHT cells cytotoxicity, ATP luminescence | cytotoxicity, % at 5 µM | 2,500 tested, 32% active | AID 651994;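 active means mean cytotoxicity at 5 µM above about 25%, limit read from the data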;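 further: cells exposed to compound overnight for roughly 16 to 18 hours; plate controls were DMSO wells with cells for no effect and medium without cells for full effect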
Wnt3a cs – inhibits Wnt3a reporter, counter-screen for Gli-SUFU antagonists. shares compounds with Gli-Sufu antag. Wnt-LIGHT cells, Wnt3a-driven luciferase reporter, luminescence. inhibition, % at 6.25 µM. 2,500 tested, 20% active. AID 651995;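 active means mean inhibition above about 25%, limit read from the data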
Starred values were filed as active, the others as inactive; / = not tested or not shown. In the library only some 1.8% were active in any assay of this set; here they are far more common.

SMILES | 697 NFkB inh | Beta apoptosis | Gli-Sufu antag | Jurkat NFkB inh | Jurkat NFkB conf | Gli-Sufu confirm | Gli cytotox | Wnt3a cs | others
COc1ccc(-c2cn(CCO)nc2-c2ccc(OC)cc2)cc1 | -12 | -8 | 30 | -1 | / | / | / | /
O=C1CCN(Cc2ccccc2)CCN1[C@H](CSc1ccccc1)Cc1ccccc1 | -3 | 3 | -10 | -4 | / | / | / | /
CC(C)(C)OC(=O)NCCCCCc1cn(CC(=O)NCCCCCCCCCCC(=O)N2CCN(C(=O)OC(C)(C)C)CC2)nn1 | -13 | 61 | 56* | 55* | 56* | 62* | 26* | -38
Cc1ccc2c(c1)COc1c3ccc(C(=O)NC(C)C)cc3nn1-2 | -320 | 3 | -39 | -120 | / | / | / | / | 697 NFkB conf=-313
COc1ccc(C2=Nn3c([n+](C)c4ccccc43)SC2)cc1 | 25 | 112* | 81* | 54* | 63* | 86* | 17 | 40*
CCN(C(=O)c1ccc(C(C)(C)C)cc1)c1nnc(Cn2nnc3ccccc32)s1 | 96* | 112* | 61* | 57* | 69* | 61* | 33* | 42* | 697 NFkB conf=91*
CC(=Nc1ccc(C)cc1)c1sc2ccccc2c1O | -387 | 9 | 61* | -152 | -77 | -84 | 54* | 28* | 697 NFkB conf=-144
COc1cccc(C(C)NC(=O)Nc2cc(Cl)ccc2OC)c1 (stereo not drawn) | 11 | -8 | -3 | 10 | / | / | / | /
Cc1cc(C)cc(NC(=S)N2CCN(S(C)(=O)=O)CC2)c1 | 6 | -4 | -3 | 19 | / | / | / | /
Cc1nc2ccccc2n1-c1nc(-c2ccco2)cc(C(F)(F)F)n1 | -43 | 131* | 68* | 83* | 30 | 78* | 20 | 77*
O=C(COc1ccc(Cl)cc1Cl)N(Cc1ccco1)C1CCS(=O)(=O)C1 (stereo not drawn) | 11 | 0 | -1 | -17 | / | / | / | /
OC(COc1ccc2c(c1)OCO2)CN1CCCC1 (stereo not drawn) | -58 | -1 | -14 | -18 | / | / | / | /
CCN(CC)S(=O)(=O)c1ccc2c(c1)nc(SCC(N)=O)n2-c1ccc(OC)cc1 | 13 | -1 | 3 | 15 | / | / | / | /
O=[N+]([O-])c1ccc(-c2ccc(S(=O)(=O)NCCN3CCCC3)cc2)cc1 | -28 | / | 54 | 34 | / | 29 | 10 | -29
Cc1ccc2c(c1)COc1c3ccc(C(=O)N[C@@H](C)CO)cc3nn1-2 | -290 | 0 | -29 | -120 | / | / | / | / | 697 NFkB conf=-271
O=C(CSc1nc(-c2ccc(F)cc2)cs1)N1CCN(C(=O)c2ccco2)CC1 | 9 | 2 | 7 | -1 | / | / | / | /
COc1ccccc1NC(=O)C12CC3CC(C1)CC(c1ccc(C)cc1)(C3)C2 | -4 | -4 | -5 | 20 | / | / | / | /
Cc1cc(C)cc(NS(=O)(=O)c2ccc(-c3cnc(C4CC4)o3)cc2)c1 | -52 | / | 55* | 56* | 55* | 51* | 57* | -14
COc1ccc2c(c1)N(C)/C(=C/c1cccc[n+]1C)S2 | -26 | 105* | 80* | 61* | 11 | 84* | 36* | 29*
COc1ccc(-c2n[nH]c3c2CN(C(=O)c2ccccc2)CC3)cc1 | -8 | 3 | 1 | 13 | / | / | / | /
Cc1ccc(CSc2ccc3nnc(-c4cccnc4)n3n2)cc1 | 0 | -2 | 52 | 13 | / | 14 | 3 | -3
O=C(c1ccc(Br)cc1)c1cc([N+](=O)[O-])ccc1N1CCCCC1 | 45* | 54 | 55 | 75* | 59* | 60* | 60* | 12 | 697 NFkB conf=39*
COC(=O)c1cnc(Oc2ccc(NC(=O)NC(=O)c3c(OC)cccc3OC)cc2)cc1C(F)(F)F | -77 | 33 | 52 | 66* | 60* | 53* | 58* | -31
O=C(CSc1nnnn1C1CC2CCC1C2)Nc1ccnc2ccccc12 (stereo not drawn) | 95* | / | 83* | 83* | 71* | 85* | 35* | 6 | 697 NFkB conf=96*
CCOC(=O)c1c(C)[nH]c(C(=O)N/N=C/c2ccc(Br)cc2)c1C | -72 | 26 | 52 | 79* | 46 | 50* | 61* | -18
Cc1ccc(NC(=O)c2cc3ccccc3oc2=O)cc1S(=O)(=O)N(C)C | -48 | -10 | 78* | 56* | 91* | 89* | 16 | 101*
